Most compounds without a hit are left out; they make up all but 19% or so of the library.
AMA1 RON2 block = AMA1-RON2 (P. falciparum) interaction inhibition; Potency, µM (series often up to 58.2 µM), hits mostly inhibitors; AlphaScreen AMA1-biotinylated RON2 peptide binding; actives 0.2% (n = 360,000); also: nearly all actives have a fitted effect of over 45% in size
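AMA1 (3D7) with his tag at 25 nM final met compounds first, then biotinylated RON2 peptide at 25 nM; detection used donor plus acceptor beads, 10 µg/mL apiece, read by AlphaScreen after 30 min at room temperature.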
Pf growth 96h = P. falciparum growth inhibition at 96 hour, primary screen for plastid delayed-death inhibitors. actives 6.9% (n = 320,000). P. falciparum luciferase reporter growth, 96 h. Potency, µM (series often up to 28.7 µM), most hits filed as inhibitors. AID 504834
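Plates of compound plus infected erythrocytes (2% hematocrit, 0.05% parasitemia final) incubate 96 hours, 37 C, 5% CO2. Detection reagent added; reduced luminescence from the parasites' luciferase reporter flags inhibition.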
Pf growth 48h = P. falciparum growth inhibition at 48 hours (one generation); P. falciparum luciferase growth in erythrocytes, 48 h; Potency, µM (titrated, usually from 28.7 µM), hits mostly inhibitors; actives 5.9% (n = 310,000); AID 504832
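Compounds are pin-transferred into medium, infected erythrocytes (2% hematocrit, 0.1% parasitemia final) are added, and plates sit one parasite generation at 37 C in 5% CO2. Detection reagent is then added and luminescence measured.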
Cycloheximide cs = counter-screen hit for Shiga toxin inhibitors, cycloheximide; max response, %; cell reporter, cycloheximide protein synthesis inhibition counterscreen; actives 12% (n = 300,000); in the data active = max response mostly above about 13%, no sharp cut-off; inactive = mostly below about 14%; also: read at 38.3 µM for the half of the compounds with a filed dose
SARS PLpro yeast = SARS-CoV PLP inhibition in yeast. Potency, µM (series often up to 32.9 µM), most hits filed as activators. actives 0.19% (n = 330,000). S. cerevisiae expressing SARS-CoV PLpro, growth rescue. AID 485353; calls by dose curve; also: nearly all actives have a fitted effect of over 55% in size
Shiga inhibitor = inhibitors of Shiga toxin in Vero cells | AID 2315 | actives 9.2% (n = 290,000) | inhibition, % at 38.7 µM | Vero cells, Shiga toxin protein synthesis inhibition reporter; in the data active = inhibition mostly above about 28%, no sharp cut-off; inactive = mostly below about 43%
Numbers stand for hits; n = inactive; u = inconclusive; x = no result shown; + = active, no number; ! = repeats disagree; [ ] = another dose, or the depositor's remark. Unless noted, calls follow the shape of the dose curve; as a rule, active = well fitted curve in the direction sought with a large enough effect; inconclusive = small, poorly fitted or top-dose-only effect, or another doubt; inactive = no such curve, though single readings can be large; an effect the other way counts as inactive or inconclusive.

SMILES	AMA1 RON2 block	Pf growth 96h	Pf growth 48h	Cycloheximide cs	SARS PLpro yeast	Shiga inhibitor
COC(=O)c1ccc(/C=C2\Oc3ccccc3NC2=O)cc1	n	u	n	15	n	n
CCCCn1nnnc1C(c1ccccc1)N1CCN(C/C=C/c2ccccc2)CC1 (stereo not drawn)	n	x	x	x	x	x
Cc1sc2nc(CN3CCCC3)nc(N3CCC(C(N)=O)CC3)c2c1C	n	9.28µM	x	n	n	n
COc1ccccc1/C=N/Nc1nncc2ccccc12	n	n	n	46	n	+
Cc1nc2ccc(-c3nc4ccc(N)cc4[nH]3)cc2[nH]1	n	n	u	n	n	n
CC(=O)Nc1cc2c3c(c1)CC(=O)N3CCC2	n	n	n	n	n	n
COc1cc(NC(=S)N2CCN(S(C)(=O)=O)CC2)cc(OC)c1	n	u	n	n	n	n
COc1cccc(C(=O)NCCS(=O)(=O)N2CCN(C(=O)c3ccco3)CC2)c1	n	u	u	x	n	x
Cc1ccc(Cl)cc1Nc1nc(-c2sc(NC(=O)C(C)(C)C)nc2C)cs1	n	5.2µM	8.3µM	n	n	n
Cn1cc(Br)c(C(=O)NC2CCCCCC2)n1	n	u	n	17.2	n	n
CCCOc1ccc(CSc2nc3ccccc3[nH]2)cc1	n	n	n	49.4	n	83.9
O=C(CN1C(=O)S/C(=C\C=C\c2ccccc2)C1=O)N1CCCCC1	n	n	n	n	n	n
COc1ccc(C2C(C#N)=C(C)NC3=C2S(=O)(=O)c2ccccc23)cc1 (stereo not drawn)	n	n	u	n	n	n
COc1ccc(Sc2cc(C(F)(F)F)nc(-c3ccccn3)n2)cc1	n	u	u	n	n	n
CS(=O)(=O)Nc1ccc(-c2cc(/C=C3\SC(N)=NC3=O)c[nH]c2=O)cc1	n	u	u	n	n	n
Cc1ccc(-c2csc(NC(=O)c3ccc(F)cc3)c2C(=O)O)cc1	n	n	n	40.4	n	94.2
O=C1c2ccccc2C(=O)N1CCSc1ccccc1	n	n	x	34	n	n
CN1CCN(c2ccc(S(=O)(=O)N3CCCCC3)cc2NC(=O)/C=C/c2ccc(Cl)c([N+](=O)[O-])c2)CC1	n	5.9µM	2.9µM	x	n	x
Cc1ccc(-c2cc(-c3nnc(SCC(=O)NCC(C)C)n3N)c3ccccc3n2)cc1	n	n[5.75 µM]	n	36	n	n
CC(C)(C)N1CCC1CN (stereo not drawn)	n	n	n	n	n	n
COc1ccc(C2C(C(C)=O)=C(C)Nc3ncnn32)cc1[N+](=O)[O-] (stereo not drawn)	n	4.1µM	n[0.00184 µM]	n	n	n
O=C(NCCCN1CCc2ccccc2C1)C1CCN(c2nnc(-n3cccc3)s2)CC1	n	u	4.1µM	n	n	n
COc1ccc(NC(=S)Nc2cccnc2)c(OC)c1	n	15µM	n	n	n	n
COc1ccc(CCn2c(=N)c(C(=O)NCC3CCCO3)cc3c(=O)n4ccccc4nc32)cc1 (stereo not drawn)	n	4.65µM	4.65µM	n	n	n
CC(C)NC(=O)C1(C)CCCN1Cc1ccccc1C#N (stereo not drawn)	n	x	x	x	x	x
SMILES	AMA1 RON2 block	Pf growth 96h	Pf growth 48h	Cycloheximide cs	SARS PLpro yeast	Shiga inhibitor
c1ccc(-c2ccc3ccccc3n2)cc1	n	x	x	x	x	x
O=C(c1c(F)cccc1F)N(Cc1ccccn1)C1CC1	n	x	n	23.8	n	n
COc1ccccc1OCCC(=O)Nc1cccc(S(=O)(=O)N2CCOCC2)c1	n	u	n	x	n	x
COc1ccc(CNCC(O)COc2ccc(C)cc2[N+](=O)[O-])cc1 (stereo not drawn)	n	n	u	35	n	69
c1ccc(-c2nnc(C3CC(c4ccncc4)=NO3)o2)cc1 (stereo not drawn)	n	x	x	x	x	x
Cc1cc(C)cc(NC(=O)Nc2ccc(NC(=O)c3ccccc3O)cc2)c1	n	n	n	n	n	n
CCc1c(C)nc2ncnn2c1N1CCC(C(=O)Nc2ccc(C)cc2)CC1	n	11.7µM	u	n	n	n
CC(C)(C)c1ccc(C(=O)NCc2nnc(SCC(=O)N3CCCC3)o2)cc1	n	x	x	x	x	x
CCN(CC)C(=O)CC(c1ccc(OC)cc1)c1c(OC)cc(OC)c2c(-c3ccccc3)cc(=O)oc12 (stereo not drawn)	x	x	x	n	x	n
O=C(Oc1ccc2ccccc2c1)c1ccco1	n	n	n	20.0	n	n
O=C(OCc1cc(=O)n2c(n1)sc1ccccc12)c1ccc(O)cc1	n	n	n	35.8	n	n
Cc1cc(Cn2nc(-c3ccccc3)cc2C(=O)NCC2CC2)on1	n	u	u	x	n	x
NCC1CCC(N)C(O[C@@H]2C(O)[C@H](O[C@H]3OC(CO)C(O)C(N)C3O)[C@@H](N)C[C@H]2N)O1 (stereo partly drawn)	x	u	n	x	x	x
CC(=NC1CC1)C1=C(O)c2ccccc2C1=O	n	n	x	50	n	55
O=C(CN(Cc1ccc2c(c1)OCO2)C(=O)CNC(=O)c1ccco1)NC1CCCCC1	n	7.4µM	n	n	n	n
CC1=CC(C)(C)N(C(=O)CNC2CCCC2)c2cc(C)ccc21	u	n	u	n	n	n
CCCC1CCc2c(sc(NC(=O)OCC)c2C#N)C1 (stereo not drawn)	n	12µM	n	n	n	n
COc1ccc(-c2ccc(-c3nc4ccc(C)cn4c3NC3CCCCC3)cc2OC)cc1	n	12µM	12µM	x	n	x
Cc1ccc(NC(=O)C2=C(C(=O)O)CCCC2)cc1F	n	n	n	n	n	n
COc1ccc(NC(=S)NC2CCCCC2)c(OC)c1	n	u	n	n	n	n
COc1ccc(OCC(=O)N(C)Cc2ccccc2)cc1	n	n	n	n	n	n
O=C(NCCCNC(=O)c1cccs1)c1cccs1	n	n	n	n	n	n
COc1ccccc1CNS(=O)(=O)c1ccc(Cl)s1	n	n	n	n	n	n
Fc1ccccc1-c1nc2ncccc2o1	n	n	n	23	n	58
Cc1cc(NC(=O)CSc2nc3ccccc3c(=O)n2C(C)c2ccccc2)no1 (stereo not drawn)	n	12µM	x	n	n	n
SMILES	AMA1 RON2 block	Pf growth 96h	Pf growth 48h	Cycloheximide cs	SARS PLpro yeast	Shiga inhibitor
COc1ccc(C(=O)C[n+]2ccc3c(c2)nc(-c2cc(OC)c(OC)cc2OC)n3C)cc1	n	1µM	3.3µM	n	n	n
CCOc1ccc(S(=O)(=O)N(CC(=O)N2CCc3ccccc32)Cc2ccco2)cc1	n	u	u	31	n	83
O=C(CCN1C(=O)/C(=C\c2ccccc2Cl)SC1=S)N1CCN(c2ccccc2)CC1	n	u	n	n	n	n
O=C(Cc1cccs1)NCc1cccs1	n	x	n	n	n	n
Cc1cccc(N2CCN(C(=O)C3CCC(=O)N(Cc4ccccc4F)C3)CC2)c1C (stereo not drawn)	n	10.4µM	9.28µM	15.0	n	n
CC(=O)N1CCc2cc(S(=O)(=O)NCC(=O)NCc3ccccc3Cl)ccc21	n	9.3µM	n	n	n	n

Screens as filed in PubChem.
